Measurements published in PubChem BioAssay AID834 (PCMD, 2007).
In all, about 85,000 compounds went through this assay and about 120 (0.14%) were called active. The full list was thinned out, with actives kept by preference. Values without a mark were called inactive.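 The calls were made as follows: active = inhibition above 20%; inactive = inhibition below 20%.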

Experiment: clotrimazole potentiators killing Candida biofilms, primary screen, with clotrimazole, Alamar Blue (AID 834);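 also: preformed 24 hr biofilms exposed to compound for 48 hr; 0% = biofilm without compound and 100% = blank killed by clotrimazole plus chlorhexidine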
Settings: C. albicans biofilm + clotrimazole, at 6 µM, active compounds read high
Work on `CCOC(=O)N1CCN(Cc2nc(N)nc(Nc3ccc(C)cc3)n2)CC1` yielded an inhibition of 4.91%.
Work on `CC1(C)NC(=O)N(CCCCSc2ccc(Cl)cc2)C1=O` yielded an inhibition of 4.05%.
In the case of `CCOc1cccc(C(=O)Nc2nnc(-c3cccs3)s2)c1`, the inhibition is reported as 5.64%.
For `CC(C)N1C(=S)SC(C)(C)C1n1oc(=O)n(-c2ccc(Cl)c(Cl)c2)c1=O` (configuration not stated), the inhibition was 8.09%.
Work on `CC(C)(CNC(=O)c1cc(=O)[nH]c2ccccc12)N1CCOCC1` yielded an inhibition of 6.02%.
For `CCn1c(Cc2cccs2)nnc1SCC(=O)c1ccc(C)cc1`, the inhibition was 5.86%.
With `COc1ccc(OC)c(-n2nnnc2SCC(=O)Nc2cc(C)ccc2OC)c1` the inhibition was 4%.
`Cc1csc(OCC(=O)Nc2ccc(C)c(C)c2)n1` showed an inhibition of 4.83%.
For `CC1CCc2c(nc3ncnn3c2Nc2ccc(OC(F)(F)F)cc2)C1` (configuration not stated), the inhibition was 2.5%.
For `COC(=O)c1cccc(-n2[nH]nnc2=S)c1`, the inhibition was -3.99%.
Work on `COCC(=O)Nc1ccc(Br)cc1` yielded an inhibition of 5.17%.
In the case of `CCn1nccc1C(=O)Nc1ccc(Cl)c(Cl)c1`, the inhibition is reported as 6.51%.
Work on `Oc1ccc(-c2onc3ccc(Cl)cc23)cc1` yielded an inhibition of 3.22%.
`O=C(CSc1nnc(-c2cccs2)n1Cc1ccccc1)N1CCc2ccccc2C1` gave an inhibition of 6.37%.
`Clc1cccc(N=C2NN=C(c3ccc4c(c3)OCCO4)CS2)c1` gave an inhibition of 1.81%.
With `CCS(=O)(=O)Nc1ccc(C2=NN(S(=O)(=O)c3ccc(F)cc3)C(c3ccco3)C2)cc1` (configuration not stated) the inhibition was 2.91%.
Molecule `CCN1C(=O)/C(=C2/Sc3ccc(OC)cc3N2C)SC1=Nc1ccc(C)cc1` has an inhibition of -3.03%.
`COc1c(F)c(F)c(C(=O)O)c(Nc2ccccc2C)c1F` showed an inhibition of 0.13%.
`COc1ccccc1-c1nc(C#N)c(N2CCC(C(N)=O)CC2)o1` showed an inhibition of 7.17%.
`COc1ccc(C2=NOC3(CC(=O)N(c4ccc(Cl)cc4)C3=O)C2)c(OC)c1` (configuration not stated) showed an inhibition of 8.25%.
For `CCCCNC(=O)C1(c2ccc(OC)cc2)CCOCC1`, the inhibition was 3.55%.
`O=C(NC(C(=O)NCCN1CCOCC1)C12CC3CC(CC(C3)C1)C2)C1CCCCC1` (configuration not stated) showed an inhibition of -1.05%.
For `CCOc1cccc(NC(=O)Cn2nc(-c3ccc4c(c3)OCCO4)ccc2=O)c1`, the inhibition was -3.83%.
With `COC(=O)c1ccc(Sc2ccc(F)cc2)c(N)c1` the inhibition was 2.2%.
With `O=C1N=C(N2CCCC2)S/C1=C\c1cccc(Br)c1` the inhibition was 2.13%.
Molecule `CCc1ccc(NC(=O)CN2C(=O)CSC2=O)cc1` has an inhibition of 5.49%.
For `S=c1[nH]nc(-c2ccc(Cl)cc2)n1CC1CCCO1` (configuration not stated), the inhibition was 7.93%.
With `COc1ccc(CCNc2ncnc3nc[nH]c23)cc1OC` the inhibition was 22.7% (active).
Work on `Cc1cccc2nc(CSc3nc4[nH]ncc4c(=O)n3-c3cccc(Cl)c3)cc(=O)n12` yielded an inhibition of -2.14%.
In the case of `CCn1c(CC(=O)Nc2ccc(C)cc2)nnc1SCC(=O)Nc1nc(C)cs1`, the inhibition is reported as 5.16%.
In the case of `CCOC(=O)CSc1nc2ccc(C)cc2[nH]1`, the inhibition is reported as 4.49%.
Molecule `C=C(C)CNC(=S)/N=c1\scc(C)n1CC` has an inhibition of 1.12%.
With `Cn1c(Cc2cccc3ccccc23)nnc1SCC(=O)N1CCN(c2cccc(Cl)c2)CC1` the inhibition was 2.35%.
`Cc1c(C=O)c2ccccn2c1C(=O)c1ccncc1` showed an inhibition of -3.35%.
With `OC(COc1ccc2c(c1)CCC2)CN1CCN(c2cccc(Cl)c2)CC1` (configuration not stated) the inhibition was 3.52%.
Molecule `Cc1noc(COc2ccccc2OCc2onc(C)c2Cl)c1Cl` has an inhibition of -3.84%.
For `COc1ccc(CN(Cc2ccco2)S(=O)(=O)c2ccc(S(=O)(=O)N3CCCC3)cc2)cc1`, the inhibition was 1.45%.
In the case of `Cc1ccc(S(=O)(=O)NCC(C)NS(C)(=O)=O)cc1` (configuration not stated), the inhibition is reported as 3.23%.
`CC(C)(C)C1CCc2c(sc3nc(SCC(N)=O)nc(N)c23)C1` (configuration not stated) showed an inhibition of 9.53%.
Work on `CC(C)(C)NC(=O)Cn1c(SCC(=O)Nc2nccs2)nc2ccccc21` yielded an inhibition of -3.28%.
`CC/C(O)=N\S(=O)(=O)c1ccc(N=NN(C)C)cc1` showed an inhibition of 3.86%.
Work on `CC(C)CC(=O)Nc1cc(C(F)(F)F)ccc1N1CCOCC1` yielded an inhibition of 1.97%.
Work on `CS(=O)(=O)Nc1ccc(C(=O)N2CCCC2)cc1` yielded an inhibition of 6.23%.
`Cc1ccc(CN(N=Nc2nonc2N)c2nonc2N)c(C)c1` showed an inhibition of 1.82%.
`O=C(NCCSCc1ccccc1)c1ccc(Cl)c(S(=O)(=O)N2CCOCC2)c1` gave an inhibition of 9.31%.
For `CCCn1c(C)cc(C(=O)COC(=O)c2c(C)nn(-c3ccccc3)c2C)c1C`, the inhibition was -1.14%.
For `COc1cc(C)c(C(C)C)cc1S(=O)(=O)n1ccnc1`, the inhibition was 1.15%.
Molecule `FC(F)(F)c1cc(-c2ccco2)nc(NCc2ccc(Cl)cc2)n1` has an inhibition of -7.36%.
For `O=C1C(Cl)=C(N2CCOCC2)C(=O)N1c1ccccc1`, the inhibition was 3.34%.
Work on `COc1ccc(S(=O)(=O)NCc2ccc(C(=O)N(C)Cc3ccco3)cc2)cc1` yielded an inhibition of 4.38%.
Molecule `Cc1ccc(CS(=O)(=O)CCC(=O)NC2CC2)cc1` has an inhibition of 8.04%.
`Cc1ccc(Cc2c(C)nc3nc(SCC(=O)NCCN4CCOCC4)nn3c2C)cc1` showed an inhibition of -3.03%.
Work on `CCc1ccc(C2C(C#N)=C(N)Oc3n[nH]c(CC(=O)OC)c32)cc1` (configuration not stated) yielded an inhibition of 8.34%.
For `Cc1nnc(SCc2nc3ccccc3nc2C)s1`, the inhibition was 5.78%.
With `CCOC(=O)C(C)n1cnc2sc(C)c(C)c2c1=O` (configuration not stated) the inhibition was 9.63%.
With `COc1ccc(CCNS(=O)(=O)c2ccc(F)cc2)cc1OC` the inhibition was 0.3%.
With `CCCCOc1ccc(N(CC(=O)NCC2CCCO2)C(=O)CCC(=O)Nc2cc(C)ccn2)cc1` (configuration not stated) the inhibition was 5.21%.
`CCn1c(=O)c(=O)n(CC)c2cc(S(=O)(=O)N3CCc4ccccc43)ccc21` showed an inhibition of 1.66%.
Molecule `CC(C)C(=O)Nc1ccc2c(c1)oc1ccccc12` has an inhibition of 9.6%.
`CCc1c(O)cc2n(c1=O)-c1ccccc1C2(C)C` showed an inhibition of 5.21%.
`CC(=O)Nc1ccc(NC(=O)CSCc2cnn(-c3ccccc3)c2-n2cccc2)cc1` gave an inhibition of 5.53%.
`CC(C)OC(=O)c1c(NC(=O)c2ccco2)sc2c1CCCC2` showed an inhibition of 4.89%.
